This is a sample that favours compounds with a hit; in the whole collection about 5.3% have one here.
JMJD2E inh: inhibitors of human JMJD2E histone demethylase. B2RXH2. JMJD2E catalytic domain, FDH-coupled NADH fluorescence (FDH is formaldehyde dehydrogenase). Potency, µM (highest dose often 57.1 µM), actives largely listed as inhibitors. 230,000 compounds, 1.6% hits. AID 2147; active = well fitted inhibition curve with a large enough effect, not every such curve was filed as active; inconclusive = small, poorly fitted or top-dose-only effect, or another doubt; inactive = no such curve, though single readings can be large or run the other way; also: nearly all actives have a fitted effect of over 50% in size
Target sequence (B2RXH2 1-337 limits assumed): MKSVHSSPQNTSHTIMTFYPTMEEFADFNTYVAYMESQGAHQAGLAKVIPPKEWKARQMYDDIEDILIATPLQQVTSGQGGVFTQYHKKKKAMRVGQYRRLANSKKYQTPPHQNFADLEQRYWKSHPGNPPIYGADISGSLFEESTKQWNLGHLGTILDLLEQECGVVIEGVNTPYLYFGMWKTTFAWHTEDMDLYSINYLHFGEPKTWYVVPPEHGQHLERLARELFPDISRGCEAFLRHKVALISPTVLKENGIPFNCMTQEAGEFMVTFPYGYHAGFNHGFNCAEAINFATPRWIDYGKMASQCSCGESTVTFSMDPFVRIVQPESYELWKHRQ
Tau ThT inhib: inhibitors of human tau fibril formation, thioflavin T binding; 270,000 compounds, 2.1% hits; recombinant tau K18 P301L, heparin-induced fibrillization, ThT fluorescence; P10636; AID 1460; Potency, µM (doses to about 57.4 µM), usual class: inhibitors; also: nearly all actives have a fitted effect of over 55% in size
Target sequence (P10636 561-689 P618L limits assumed): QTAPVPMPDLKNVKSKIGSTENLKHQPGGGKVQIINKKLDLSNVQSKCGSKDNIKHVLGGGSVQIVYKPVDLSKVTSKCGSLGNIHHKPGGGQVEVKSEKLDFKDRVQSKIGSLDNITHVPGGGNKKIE
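K18 P301L tau (15 uM + 0.24 uM Alexa 594-tagged), heparin 20 uM, NaOAc pH 7, 6 h 37 C; ThT 30 uM, 1 h RT, ex 450/em 510 nm.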
Coupling enz: counter-screen for Giardia aldolase inhibitors: coupling enzyme system; coupling enzyme system counterscreen, AmpLite Red fluorescence; activity change, negative = inhibition, % at 58.2 µM, hits read low; 290,000 compounds, 0.67% hits; AID 2472; in the data active = activity change below about -30%
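Fluorescence at 525 nm excitation and 598 nm emission measured inhibition of the coupled detection system without aldolase. Compounds (at 57.5 uM final) were preincubated 10 min at room temperature with coupling enzyme reagent before a 20 min substrate/AmpLite Red step.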
Tau FP inhib: inhibitors of human tau fibril formation | 280,000 compounds, 0.39% hits | Potency, µM (titrated, usually from 57.7 µM), usual class: inhibitors | K18 P301L tau heparin fibrillization, Alexa594 FP, 6 h; also: nearly all actives have a fitted effect of over 55% in size
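Human tau K18 […] P301L fragment, 15 uM unlabeled plus 0.24 uM Alexa 594-labeled tau (final), with compound and 20 uM heparin in 100 mM sodium acetate pH 7; 6 hr at 37 C, then Alexa 594 FP read.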
Sfp PPTase inh: inhibitors of Bacillus subtilis Sfp phosphopantetheinyl transferase. Q9F4F7. Biochemical Sfp PPTase activity, qHTS. Potency, µM, usual class: inhibitors. 310,000 compounds, 3.5% hits. AID 1490;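 also: the enzyme is Sfp with the accession as filed and its product quenches rhodamine fluorescence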
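Buffer: 50 mM Hepes-Na pH 7.6, 10 mM MgCl2, 0.01% Nonidet P-40, 0.01% BSA. Enzyme 15 nM, pre-exposed to compound 15 min; substrates then added and fluorescence change tracked over 30 min.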
Tau fluor counter: counter-screen for tau fibril formation inhibitors; tau K18 P301L Alexa594 fluorescence, heparin fibrillization; 280,000 compounds, 0.93% hits; Potency, µM (titrated, usually from 57.7 µM); also: nearly all actives have a fitted effect of over 55% in size
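Human tau K18 P301L (15 uM unlabeled, 0.24 uM Alexa 594-labeled) in 100 mM sodium acetate pH 7 with 20 uM heparin, 6 hr at 37 C. ThT 30 uM added, 1 hr ambient; Alexa 594 FP and total fluorescence read at 555/632 nm.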
Hits are given with their value; . = inactive; ? = inconclusive; / = no result given; ! = repeats disagree. Unless noted, calls follow the shape of the dose curve; as a rule, active = well fitted curve in the direction sought with a large enough effect; inconclusive = small, poorly fitted or top-dose-only effect, or another doubt; inactive = no such curve, though single readings can be large; an effect the other way counts as inactive or inconclusive.

SMILES	JMJD2E inh	Tau ThT inhib	Coupling enz	Tau FP inhib	Sfp PPTase inh	Tau fluor counter
O=P1(Oc2ccccc2)CC=CC(COC(c2ccccc2)(c2ccccc2)c2ccccc2)O1 (stereo not given)	/	/	.	/	.	/
Cc1ccc(CN2CCN(Cc3ccccc3F)CC2)cc1	13µM	.	.	.	.	.
CCOc1ccccc1N1C(=O)NC(=O)/C(=C/c2ccc3c4c(cccc24)CC3)C1=O	?	?	.	.	56.2µM	.
CN1C2CCC1/C(=C/c1ccccn1)C(=O)/C2=C\c1ccccn1	.	4.5µM	.	?	?	.
CN(C)c1ccc(CN2CCc3nc(N4CCN(c5ccccn5)CC4)ncc3C2)cc1	/	?	/	.	/	?
CCn1c(O)c(/C=N/NC(=O)c2ccncc2)c(=O)[nH]c1=S	.	.	.	.	.	.
COc1ccccc1C1(O)CCN(CCCn2c3ccccc3c3ccccc32)CC1	/	/	.	/	?	/
CC(=O)N1CN(C(C)=O)CN(C(C)=O)C1	.	.	.	.	.	.
CCCN(CCC)c1c([N+](=O)[O-])cc(S(N)(=O)=O)cc1[N+](=O)[O-]	/	/	.	/	.	/
CCOc1ccccc1N1CCN(Cc2cccc(OC)c2OC)CC1	?	.	-41	.	.	.
CC12C=CC(=O)C=C1CCC1C2=CCC2(C)C1CC[C@@H]2C(=O)CN1CCN(c2cc(N3CCCC3)nc(N3CCCC3)n2)CC1 (stereo not given in full)	/	7.1µM	-38	?	?	.
C1=C(c2c[nH]c3ccccc23)CCNC1	25.1µM	?	.	.	.	.
S=P(Nn1cnnc1)(c1ccc(Br)cc1)c1ccc(Br)cc1	.	?	.	.	79.4µM	?
Oc1cccc[c]1[Hg][Cl]	/	/	/	/	0.141µM	/
CN1C(=O)C(=Cc2ccc(-c3cccc(Cl)c3)o2)C(=O)N(C)C1=O	.	?	.	.	?	.
CCOc1ccc(N2C(=O)/C(=C/c3ccco3)C(=O)NC2=S)cc1	/	/	.	/	35.5µM	/
C=CCOC(=O)COc1cc(C)cc2oc(=O)c3c(c12)CCC3	?	.	.	.	.	.
COc1ccc(N2C(=O)/C(=C/c3ccc(C)o3)C(=O)NC2=S)c(OC)c1	/	/	.	/	39.8µM	/
CN1CCC[C@@H]1c1cccnc1	/	.	/	.	.	.
CN(CC(=O)N[C@H](CO)Cc1ccccc1)C(=O)[C@H](CCS(C)=O)NC(=O)[C@@H](N)Cc1ccc(O)cc1 (stereo not given in full)	/	.	/	.	.	.
CN1CCc2nc3sc(C(=O)NC4CC4)c(N)c3cc2C1	?	?	.	.	32µM	.
Cc1c(F)c(F)c(COC(=O)C2C(/C=C(\Cl)C(F)(F)F)C2(C)C)c(F)c1F (stereo not given)	/	/	.	/	.	/
C[C@]12CC[C@H]3[C@@H](CCC4=CC(=O)CC[C@@]43C)[C@@H]1CC[C@@H]2C(=O)CO	.	?	.	.	79.4µM	.
CCCc1nnc(NC(=O)CCC(=O)N2CCN(CCOC(c3ccccc3)c3ccccc3)CC2)s1	.	.	.	.	.	.
CCCN1CCC[C@@H]2Cc3n[nH]cc3C[C@H]21	.	.	/	.	/	.
SMILES	JMJD2E inh	Tau ThT inhib	Coupling enz	Tau FP inhib	Sfp PPTase inh	Tau fluor counter
O=c1ccc2[nH]cc(C3=CCNCC3)c2[nH]1	?	.	.	.	.	.
CCCCCCNC(=O)N[C@H](Cc1ccc(O)cc1)C(=O)NCCC[C@H]1CN2C(=NC[C@H]2CCC)N1CC1CCC1	?	.	.	.	7.94µM	.
CCOC(=O)c1oc2ccc(S(=O)(=O)n3nc(-c4ccc(Br)cc4)cc3N)cc2c1C	/	.	/	?	/	?
CCOC(=O)c1cnc2c(ccc3ccccc32)c1Nc1ccc(N(C)C)cc1	/	?	/	.	/	?
CCn1c(N)c(C(=O)NC)sc1=S	?	?	.	?	2.24µM	.
C[C@@H](N)[C@@H](O)c1ccc(O)c(O)c1	/	4µM	/	?	56µM	?
COc1ccc(N2C(=O)NC(=O)/C(=C/c3ccc4c(c3)Cc3ccccc3-4)C2=O)cc1	?	?	.	?	56.2µM	.
CC12CCC(=O)C=C1CCC1C2CCC2(C)C(O)CCC12 (stereo not given)	.	.	.	.	.	.
CCCN(CCC)CCc1ccc(O)c(O)c1	20µM	.	/	.	.	.
